# Results: the supplement of paper PMC4022240
# ± gives the standard deviation.
# B1: H3 11-23 T G G Kac A P R Kme Q L A T K (peptide)
# chain: TGGKAPRKQLATK
# B2: H3 11-23 T G G Kac A P R Kme2 Q L A T K (peptide)
# chain: TGGKAPRKQLATK
# B3: H3 11-23 T G G Kac A P R Kme3 Q L A T K (peptide)
# chain: TGGKAPRKQLATK
# B4: H3 11-23 T G G Kac A P Rcit K Q L A T K (peptide)
# chain: TGGKAPRKQLATK
# B5: H3 11-23 T G G Kac A P Rme K Q L A T K (peptide)
# chain: TGGKAPRKQLATK
# Columns and labels:
# Test in all cases: peptide microarray binding signal (635 nm), min-max normalized on array (fraction of array maximum); higher = stronger binding
# Conditions in all cases: peptide region: H3 11-23
# [1] = biological target: T1, HaloTag-ATRX ADD domain (163-292)
# T1 chain: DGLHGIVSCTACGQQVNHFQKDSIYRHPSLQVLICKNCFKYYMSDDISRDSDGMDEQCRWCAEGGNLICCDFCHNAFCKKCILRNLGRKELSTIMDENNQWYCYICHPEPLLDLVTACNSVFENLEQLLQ
# Method in brief: (§1)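 Two probe formats were used for 1 h at 4°C: biotin-labelled HaloTag reader fusions (10 nM to 1 μM) with streptavidin-Alexa Fluor 647, and rabbit histone antibodies (1:10,000 to 1:2,000) with anti-rabbit Alexa 647. Both were applied to nitrocellulose arrays of histone 13-mer peptide–cellulose conjugates printed in triplicate with a Cy3 tracer and blocked overnight at 4°C. Signal was read at 635 nm and misprints at 532 nm on an Axon GenePix 4000B. Binding signal is expressed as the triplicate-spot mean intensity, min-max scaled for each library.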
# [2] = biological target: HaloTag-ING2 PHD (mouse Ing2 200-280)
# Method in brief: as §1
# [3] = biological target: anti-H3K4me3 antibody ab8580
# Method in brief: as §1
# [4] = biological target: anti-H3K9me3 antibody ab8898
# Method in brief: as §1
# [5] = peptide modifications: H3K14ac H3K18me1, binder concentration: 1:2,000 dilution
# [6] = peptide modifications: H3K14ac H3K18me1, binder concentration: 1:10,000 dilution
# [7] = peptide modifications: H3K14ac H3K18me2, binder concentration: 1:2,000 dilution
# [8] = peptide modifications: H3K14ac H3K18me2, binder concentration: 1:10,000 dilution
# [9] = peptide modifications: H3K14ac H3K18me3, binder concentration: 1:2,000 dilution
# [10] = peptide modifications: H3K14ac H3K18me3, binder concentration: 1:10,000 dilution
# [11] = peptide modifications: H3K14ac H3R17cit, binder concentration: 1:2,000 dilution
# [12] = peptide modifications: H3K14ac H3R17cit, binder concentration: 1:10,000 dilution
# [13] = peptide modifications: H3K14ac H3R17me1, binder concentration: 1:2,000 dilution
# [14] = peptide modifications: H3K14ac H3R17me1, binder concentration: 1:10,000 dilution
binder,measurement,setting,value
B1,peptide microarray binding signal,"[1]; peptide modifications: H3K14ac H3K18me1, binder concentration: 50 nM",0.00759 ± 8.2e-05
same,peptide microarray binding signal,"[1]; peptide modifications: H3K14ac H3K18me1, binder concentration: 500 nM",0.012 ± 0.00073
same,peptide microarray binding signal,"[2]; peptide modifications: H3K14ac H3K18me1, binder concentration: 10 nM",0.0187 ± 0.0021
same,peptide microarray binding signal,"[2]; peptide modifications: H3K14ac H3K18me1, binder concentration: 100 nM",0.0405 ± 0.011
same,peptide microarray binding signal,[3]; [5],0.0114 ± 0.0027
same,peptide microarray binding signal,[3]; [6],0.00725 ± 0.00036
same,peptide microarray binding signal,[4]; [5],0.00275 ± 0.00016
same,peptide microarray binding signal,[4]; [6],0.00219 ± 0.0001
B2,peptide microarray binding signal,"[1]; peptide modifications: H3K14ac H3K18me2, binder concentration: 50 nM",0.00727 ± 0.00061
same,peptide microarray binding signal,"[1]; peptide modifications: H3K14ac H3K18me2, binder concentration: 500 nM",0.0126 ± 0.00024
same,peptide microarray binding signal,"[2]; peptide modifications: H3K14ac H3K18me2, binder concentration: 10 nM",0.0171 ± 0.0046
same,peptide microarray binding signal,"[2]; peptide modifications: H3K14ac H3K18me2, binder concentration: 100 nM",0.031 ± 0.014
same,peptide microarray binding signal,[3]; [7],0.0176 ± 0.0051
same,peptide microarray binding signal,[3]; [8],0.0145 ± 0.0016
same,peptide microarray binding signal,[4]; [7],0.00399 ± 0.00012
same,peptide microarray binding signal,[4]; [8],0.00346 ± 0.0001
B3,peptide microarray binding signal,"[1]; peptide modifications: H3K14ac H3K18me3, binder concentration: 50 nM",0.00953 ± 0.0014
same,peptide microarray binding signal,"[1]; peptide modifications: H3K14ac H3K18me3, binder concentration: 500 nM",0.00948 ± 0.00024
same,peptide microarray binding signal,"[2]; peptide modifications: H3K14ac H3K18me3, binder concentration: 10 nM",0.00841 ± 0.00063
same,peptide microarray binding signal,"[2]; peptide modifications: H3K14ac H3K18me3, binder concentration: 100 nM",0.0201 ± 0.0018
same,peptide microarray binding signal,[3]; [9],0.931 ± 0.11
same,peptide microarray binding signal,[3]; [10],0.499 ± 0.075
same,peptide microarray binding signal,[4]; [9],0.0555 ± 0.018
same,peptide microarray binding signal,[4]; [10],0.016 ± 0.00022
B4,peptide microarray binding signal,"[1]; peptide modifications: H3K14ac H3R17cit, binder concentration: 50 nM",0.00671 ± 0.00027
same,peptide microarray binding signal,"[1]; peptide modifications: H3K14ac H3R17cit, binder concentration: 500 nM",0.013 ± 0.00041
same,peptide microarray binding signal,"[2]; peptide modifications: H3K14ac H3R17cit, binder concentration: 10 nM",0.018 ± 0.0015
same,peptide microarray binding signal,"[2]; peptide modifications: H3K14ac H3R17cit, binder concentration: 100 nM",0.0345 ± 0.0076
same,peptide microarray binding signal,[3]; [11],0.00517 ± 0.00085
same,peptide microarray binding signal,[3]; [12],0.00297 ± 0.00013
same,peptide microarray binding signal,[4]; [11],0.00171 ± 5.6e-05
same,peptide microarray binding signal,[4]; [12],0.00127 ± 1.3e-05
B5,peptide microarray binding signal,"[1]; peptide modifications: H3K14ac H3R17me1, binder concentration: 50 nM",0.0113 ± 0.0011
same,peptide microarray binding signal,"[1]; peptide modifications: H3K14ac H3R17me1, binder concentration: 500 nM",0.0152 ± 0.00047
same,peptide microarray binding signal,"[2]; peptide modifications: H3K14ac H3R17me1, binder concentration: 10 nM",0.0182 ± 0.0058
same,peptide microarray binding signal,"[2]; peptide modifications: H3K14ac H3R17me1, binder concentration: 100 nM",0.0339 ± 0.014
same,peptide microarray binding signal,[3]; [13],0.00517 ± 0.00077
same,peptide microarray binding signal,[3]; [14],0.00719 ± 0.0015
same,peptide microarray binding signal,[4]; [13],0.00569 ± 0.00047
same,peptide microarray binding signal,[4]; [14],0.00404 ± 0.00028
